# Paper PMC8384837, “Expanding the binding specificity for RNA recognition by a PUF domain”
# Assays:
# Assay in all cases: yeast three-hybrid, YBZ-1, SC-Leu-His + 0.5 mM 3-AT, 4 days
# Conditions in all cases: tags: N-Gal4 AD-HA kept; label: inside an RPR1-promoter hybrid RNA with tandem MS2 sites; ssRNA
# [1] = biological target: PUM1 PUF domain R8-LYF (Homo sapiens, UniProt Q14671 828-1176, N1122L;Q1126F)
# Summary of the method: (§1)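 Sequencing with Illumina followed PCR amplification of the repeat regions from transformants grown four days on SC-Leu (input) or SC-Leu-His + 0.5 mM 3-AT (selection). The transformants were strain YBZ-1 with a LexA–MS2 coat fusion and a HIS3 reporter, carrying Pumilio-1 PUF domain libraries and matching RNA elements. The interaction score is the log change in variant frequency from input to selection, computed in log2 with a pseudocount of 1 for absent variants.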
# [2] = biological target: PUM1 PUF domain R8-HWP (Homo sapiens, UniProt Q14671 828-1176, N1122H;Y1123W;Q1126P)
# PUM1 PUF domain R8-HWP, sequence (Q14671 828-1176 N1122H/Y1123W/Q1126P): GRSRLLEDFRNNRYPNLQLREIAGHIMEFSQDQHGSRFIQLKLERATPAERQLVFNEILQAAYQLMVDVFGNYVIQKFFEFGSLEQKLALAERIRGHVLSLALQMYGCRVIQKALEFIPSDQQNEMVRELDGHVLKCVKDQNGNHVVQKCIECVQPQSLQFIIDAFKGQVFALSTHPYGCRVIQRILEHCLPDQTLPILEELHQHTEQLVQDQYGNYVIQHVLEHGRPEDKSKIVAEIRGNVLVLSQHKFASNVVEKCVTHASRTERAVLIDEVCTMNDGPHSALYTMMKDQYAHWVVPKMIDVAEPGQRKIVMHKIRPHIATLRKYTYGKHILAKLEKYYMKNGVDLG
# Summary of the method: as §1
# [3] = biological target: PUM1 PUF domain R8-RGR (Homo sapiens, UniProt Q14671 828-1176, N1122R;Y1123G;Q1126R)
# PUM1 PUF domain R8-RGR, sequence (Q14671 828-1176 N1122R/Y1123G/Q1126R): as the sequence (Q14671 828-1176 N1122H/Y1123W/Q1126P) above, with H295R, W296G, P299R counted along it
# Summary of the method: as §1
# [4] = biological target: PUM1 PUF domain R2-LIM (Homo sapiens, UniProt Q14671 828-1176, N899L;Y900I;Q903M)
# PUM1 PUF domain R2-LIM, sequence (Q14671 828-1176 N899L/Y900I/Q903M): as the sequence (Q14671 828-1176 N1122H/Y1123W/Q1126P) above, with N72L, Y73I, Q76M, H295N, W296Y, P299Q counted along it
# Summary of the method: as §1
# [5] = biological target: PUM1 PUF domain R3-IWY (Homo sapiens, UniProt Q14671 828-1176, C935I;R936W;Q939Y)
# PUM1 PUF domain R3-IWY, sequence (Q14671 828-1176 C935I/R936W/Q939Y): as the sequence (Q14671 828-1176 N1122H/Y1123W/Q1126P) above, with C108I, R109W, Q112Y, H295N, W296Y, P299Q counted along it
# Summary of the method: as §1
# [6] = biological target: PUM1 PUF domain R1-RRI (Homo sapiens, UniProt Q14671 828-1176, S863R;Q867I)
# PUM1 PUF domain R1-RRI, sequence (Q14671 828-1176 S863R/Q867I): as the sequence (Q14671 828-1176 N1122H/Y1123W/Q1126P) above, with S36R, Q40I, H295N, W296Y, P299Q counted along it
# Summary of the method: as §1
# [7] = biological target: PUM1 PUF domain R1-IWR (Homo sapiens, UniProt Q14671 828-1176, S863I;R864W;Q867R)
# PUM1 PUF domain R1-IWR, sequence (Q14671 828-1176 S863I/R864W/Q867R): as the sequence (Q14671 828-1176 N1122H/Y1123W/Q1126P) above, with S36I, R37W, Q40R, H295N, W296Y, P299Q counted along it
# Summary of the method: as §1
# [8] = biological target: PUM1 PUF domain R1-TLF (Homo sapiens, UniProt Q14671 828-1176, S863T;R864L;Q867F)
# PUM1 PUF domain R1-TLF, sequence (Q14671 828-1176 S863T/R864L/Q867F): as the sequence (Q14671 828-1176 N1122H/Y1123W/Q1126P) above, with S36T, R37L, Q40F, H295N, W296Y, P299Q counted along it
# Summary of the method: as §1
# [9] = biological target: PUM1 PUF domain R1-RIS (Homo sapiens, UniProt Q14671 828-1176, S863R;R864I;Q867S)
# PUM1 PUF domain R1-RIS, sequence (Q14671 828-1176 S863R/R864I/Q867S): as the sequence (Q14671 828-1176 N1122H/Y1123W/Q1126P) above, with S36R, R37I, Q40S, H295N, W296Y, P299Q counted along it
# Summary of the method: as §1
# [10] = biological target: PUM1 PUF domain R5-HHH (Homo sapiens, UniProt Q14671 828-1176, C1007H;R1008H;Q1011H)
# PUM1 PUF domain R5-HHH, sequence (Q14671 828-1176 C1007H/R1008H/Q1011H): as the sequence (Q14671 828-1176 N1122H/Y1123W/Q1126P) above, with C180H, R181H, Q184H, H295N, W296Y, P299Q counted along it
# Summary of the method: as §1
# [11] = biological target: PUM1 PUF domain R5-QHV (Homo sapiens, UniProt Q14671 828-1176, C1007Q;R1008H;Q1011V)
# PUM1 PUF domain R5-QHV, sequence (Q14671 828-1176 C1007Q/R1008H/Q1011V): as the sequence (Q14671 828-1176 N1122H/Y1123W/Q1126P) above, with C180Q, R181H, Q184V, H295N, W296Y, P299Q counted along it
# Summary of the method: as §1
# [12] = biological target: PUM1 PUF domain R5-DHW (Homo sapiens, UniProt Q14671 828-1176, C1007D;R1008H;Q1011W)
# PUM1 PUF domain R5-DHW, sequence (Q14671 828-1176 C1007D/R1008H/Q1011W): as the sequence (Q14671 828-1176 N1122H/Y1123W/Q1126P) above, with C180D, R181H, Q184W, H295N, W296Y, P299Q counted along it
# Summary of the method: as §1
# [13] = biological target: PUM1 PUF domain R2-VFQ R3-THE R4-TFR (Homo sapiens, UniProt Q14671 828-1176, N899V;Y900F;C935T;R936H;Q939E;N971T;H972F;Q975R)
# PUM1 PUF domain R2-VFQ R3-THE R4-TFR, sequence (Q14671 828-1176 N899V/Y900F/C935T/R936H/Q939E/N971T/H972F/Q975R): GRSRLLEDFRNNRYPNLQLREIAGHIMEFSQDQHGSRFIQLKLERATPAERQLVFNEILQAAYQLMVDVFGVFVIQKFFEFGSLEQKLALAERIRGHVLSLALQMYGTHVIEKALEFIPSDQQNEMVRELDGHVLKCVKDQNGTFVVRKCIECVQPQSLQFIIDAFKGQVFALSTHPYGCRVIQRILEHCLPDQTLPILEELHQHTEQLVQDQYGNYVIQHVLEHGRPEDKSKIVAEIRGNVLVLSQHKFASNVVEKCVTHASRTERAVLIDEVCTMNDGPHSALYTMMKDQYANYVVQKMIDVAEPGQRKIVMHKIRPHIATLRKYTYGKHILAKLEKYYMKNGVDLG
# Summary of the method: as §1
# [14] = biological target: PUM1 PUF domain R5-TEE (Homo sapiens, UniProt Q14671 828-1176, C1007T;R1008E;Q1011E)
# PUM1 PUF domain R5-TEE, sequence (Q14671 828-1176 C1007T/R1008E/Q1011E): as the sequence (Q14671 828-1176 N1122H/Y1123W/Q1126P) above, with C180T, R181E, Q184E, H295N, W296Y, P299Q counted along it
# Summary of the method: as §1
# [15] = biological target: PUM1 PUF domain R5-DRQ (Homo sapiens, UniProt Q14671 828-1176, C1007D)
# PUM1 PUF domain R5-DRQ, sequence (Q14671 828-1176 C1007D): as the sequence (Q14671 828-1176 N1122H/Y1123W/Q1126P) above, with C180D, H295N, W296Y, P299Q counted along it
# Summary of the method: as §1
# [16] = biological target: PUM1 PUF domain R5-KRP (Homo sapiens, UniProt Q14671 828-1176, C1007K;Q1011P)
# PUM1 PUF domain R5-KRP, sequence (Q14671 828-1176 C1007K/Q1011P): as the sequence (Q14671 828-1176 N1122H/Y1123W/Q1126P) above, with C180K, Q184P, H295N, W296Y, P299Q counted along it
# Summary of the method: as §1
# [17] = biological target: PUM1 PUF domain R4-CRS (Homo sapiens, UniProt Q14671 828-1176, N971C;H972R;Q975S)
# PUM1 PUF domain R4-CRS, sequence (Q14671 828-1176 N971C/H972R/Q975S): as the sequence (Q14671 828-1176 N1122H/Y1123W/Q1126P) above, with N144C, H145R, Q148S, H295N, W296Y, P299Q counted along it
# Summary of the method: as §1
# [18] = biological target: PUM1 PUF domain R5-CTR (Homo sapiens, UniProt Q14671 828-1176, R1008T;Q1011R)
# PUM1 PUF domain R5-CTR, sequence (Q14671 828-1176 R1008T/Q1011R): as the sequence (Q14671 828-1176 N1122H/Y1123W/Q1126P) above, with R181T, Q184R, H295N, W296Y, P299Q counted along it
# Summary of the method: as §1
# PUM1 PUF domain R8-LYF, sequence (Q14671 828-1176 N1122L/Q1126F): as the sequence (Q14671 828-1176 N1122H/Y1123W/Q1126P) above, with H295L, W296Y, P299F counted along it
sequence,measurement,setting,value
GGCUAGAACUAGUGGAUCCCCCGGCGCCCGGCGGCUCGAGCCCGGGUAAGCGUAAAUAGUCUGCAUGCCGCCGGGCGCCAUGCCUGCAGGUCGACUCUAGAAAACAUG,binding signal,[1],2.3 log2 enrichment (interaction score)
same,binding signal,[2],5.59 log2 enrichment (interaction score)
same,binding signal,[3],2.53 log2 enrichment (interaction score)
GGCUAGAACUAGUGGAUCCCCCGGCGCCCGGCGGCUCGAGCCCGGGUAAGUGUAAAGAGUCUGCAUGCCGCCGGGCGCCAUGCCUGCAGGUCGACUCUAGAAAACAUG,binding signal,[4],3.94 log2 enrichment (interaction score)
GGCUAGAACUAGUGGAUCCCCCGGCGCCCGGCGGCUCGAGCCCGGGUAAGUGUAAGUAGUCUGCAUGCCGCCGGGCGCCAUGCCUGCAGGUCGACUCUAGAAAACAUG,binding signal,[5],1.76 log2 enrichment (interaction score)
GGCUAGAACUAGUGGAUCCCCCGGCGCCCGGCGGCUCGAGCCCGGGUAAGUGUAAUUAGUCUGCAUGCCGCCGGGCGCCAUGCCUGCAGGUCGACUCUAGAAAACAUG,binding signal,[5],3.36 log2 enrichment (interaction score)
GGCUAGAACUAGUGGAUCCCCCGGCGCCCGGCGGCUCGAGCCCGGGUAAGUGUAAAUCGUCUGCAUGCCGCCGGGCGCCAUGCCUGCAGGUCGACUCUAGAAAACAUG,binding signal,[6],3.61 log2 enrichment (interaction score)
same,binding signal,[7],2.56 log2 enrichment (interaction score)
GGCUAGAACUAGUGGAUCCCCCGGCGCCCGGCGGCUCGAGCCCGGGUAAGUGUAAAUUGUCUGCAUGCCGCCGGGCGCCAUGCCUGCAGGUCGACUCUAGAAAACAUG,binding signal,[7],1.52 log2 enrichment (interaction score)
same,binding signal,[8],4.45 log2 enrichment (interaction score)
same,binding signal,[9],3.81 log2 enrichment (interaction score)
GGCUAGAACUAGUGGAUCCCCCGGCGCCCGGCGGCUCGAGCCCGGGUAAGUGUUAAUAGUCUGCAUGCCGCCGGGCGCCAUGCCUGCAGGUCGACUCUAGAAAACAUG,binding signal,[10],5.29 log2 enrichment (interaction score)
same,binding signal,[11],3.88 log2 enrichment (interaction score)
same,binding signal,[12],3.46 log2 enrichment (interaction score)
GGCUAGAACUAGUGGAUCCCCCGGCGCCCGGCGGCUCGAGCCCGGGUAAGUGUACGAAGUCUGCAUGCCGCCGGGCGCCAUGCCUGCAGGUCGACUCUAGAAAACAUG,binding signal,[13],3.9 log2 enrichment (interaction score)
GGCUAGAACUAGUGGAUCCCCCGGCGCCCGGCGGCUCGAGCCCGGGUAAGUGUGAAUAGUCUGCAUGCCGCCGGGCGCCAUGCCUGCAGGUCGACUCUAGAAAACAUG,binding signal,[14],3.25 log2 enrichment (interaction score)
same,binding signal,[15],3.23 log2 enrichment (interaction score)
same,binding signal,[16],0.17 log2 enrichment (interaction score)
GGCUAGAACUAGUGGAUCCCCCGGCGCCCGGCGGCUCGAGCCCGGGUAAGUGUAAAUAGUCUGCAUGCCGCCGGGCGCCAUGCCUGCAGGUCGACUCUAGAAAACAUG,binding signal,[3],1.23 log2 enrichment (interaction score)
same,binding signal,[17],2.69 log2 enrichment (interaction score)
same,binding signal,[18],1.1 log2 enrichment (interaction score)
GGCUAGAACUAGUGGAUCCCCCGGCGCCCGGCGGCUCGAGCCCGGGUAAGUGUCAAUAGUCUGCAUGCCGCCGGGCGCCAUGCCUGCAGGUCGACUCUAGAAAACAUG,binding signal,[15],3.34 log2 enrichment (interaction score)
same,binding signal,[16],2.24 log2 enrichment (interaction score)
same,binding signal,[18],4.38 log2 enrichment (interaction score)
